In PubChem BioAssay (NCI):
About 83,000 compounds went through this panel and 20% of them were active in at least one assay; those are over-represented in the sample as a whole.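 Values shown are percent growth following 48 h exposure of cells in 96-well plates to a single concentration of compound; below 10 was considered active.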 Unmarked numbers belong to inactive results. The source made the active and inactive calls.

Experiments:
Assay in all cases: NCI-60 one-dose screen, 48 h (100 = growth as untreated, 0 = no growth, -100 = all killed)
Conditions in all cases: 10 µM unless noted
SR leukemia = test system: SR leukemia
RPMI-8226 leukemia = test system: RPMI-8226 leukemia
OVCAR-8 ovarian = test system: OVCAR-8 ovarian
OVCAR-5 ovarian = test system: OVCAR-5 ovarian
OVCAR-4 ovarian = test system: OVCAR-4 ovarian
SK-OV-3 ovarian = test system: SK-OV-3 ovarian
IGROV1 ovarian = test system: IGROV1 ovarian
OVCAR-3 ovarian = test system: OVCAR-3 ovarian
HS 578T breast = test system: HS 578T breast
NCI/ADR-RES ovarian = test system: NCI/ADR-RES ovarian
T-47D breast = test system: T-47D breast
BT-549 breast = test system: BT-549 breast
MDA-MB-435 melanoma = test system: MDA-MB-435 melanoma
SW-620 colon = test system: SW-620 colon
MCF7 breast = test system: MCF7 breast
HCT-116 colon = test system: HCT-116 colon
HCC-2998 colon = test system: HCC-2998 colon
KM12 colon = test system: KM12 colon

Row | Structure (SMILES) | growth (SR leukemia) | growth (RPMI-8226 leukemia) | growth (OVCAR-8 ovarian) | growth (OVCAR-5 ovarian) | growth (OVCAR-4 ovarian) | growth (SK-OV-3 ovarian) | growth (IGROV1 ovarian) | growth (OVCAR-3 ovarian) | growth (HS 578T breast) | growth (NCI/ADR-RES ovarian) | growth (T-47D breast) | growth (BT-549 breast) | growth (MDA-MB-435 melanoma) | growth (SW-620 colon) | growth (MCF7 breast) | growth (HCT-116 colon) | growth (HCC-2998 colon) | growth (KM12 colon)
1 | Cc1cccc(/C=N/Nc2cc(C)c3cccc(C)c3n2)n1 | 47.2% | 60.8% | 83.3% | 94.3% | 90.2% | 115% | 96.7% | 102% | 108% | 84.5% | 83% | 91.4% | 96.3% | 94.7% | 48.4% | 65.1% | 108% | 97.5%
2 | COc1ccc(C(=O)NC(=O)Nc2cc3c(cc2F)/C(=C/c2[nH]c(C)c(CCC(=O)O)c2C)C(=O)N3)c(F)c1 | 26.5% | -2.09% (active) | 6.72% (active) | 63.1% | 80.3% | 60.5% | 37.4% | 36.8% | 16.3% | 83.9% | 47.8% | 25.2% | 36.8% | 26.6% | 41.7% | 37% | 50.3% | 11.7%
3 | O=[N+]([O-])c1cccc(-c2nc3sccn3c2-c2ccnc(NCCCNS(=O)(=O)c3ccc(Cl)cc3)n2)c1 | 60.7% | 16.2% | 20% | 112% | 17.5% | 96.5% | 43.3% | 44.5% | 81.2% | 12.6% | 6.46% (active) | 30.2% | 33.4% | 90.1% | 33.2% | 53.3% | 116% | 39.2%
4 | Cc1nc2c3c(ncn2n1)Oc1c(c(=O)[nH]c2ccccc12)C3c1ccc(Cl)cc1 (stereo unspecified) | 100% | 86.2% | 97.3% | 101% | 97% | 116% | 89.3% | 99.2% | 99.7% | 94.7% | 86% | -52.7% (active) | 102% | 95.4% | 91.6% | 88.8% | 102% | 99.2%
5 | OB(O)c1cccc(-c2nc3ccc4[nH]ncc4c3c3c2CCCC3)c1F | 48.7% | 50.7% | 52.8% | 75.1% | 76.4% | -10.7% (active) | 41.1% | 62.5% | 24.9% | 53.7% | 54.1% | 30.2% | 44.4% | 35.1% | 62.5% | 20.9% | 71.4% | 28.7%
6 | CCOC(=O)/C(C#N)=C1/C(=O)Nc2ccccc21 | 149% | 111% | 108% | 104% | 114% | 117% | 109% | 134% | 121% | 112% | 98.7% | 112% | 119% | 109% | 103% | 98.4% | 109% | 112%
7 | Cc1cc(N/N=C/c2nc(-c3ccc(Br)cc3)oc2C)c2cc(Cl)ccc2n1 | 5.46% (active) | -9.52% (active) | 41.4% | 102% | -74.2% (active) | 104% | 92.6% | 45.2% | 106% | 69.2% | 95.8% | 98.1% | 16.8% | -8.11% (active) | -55% (active) | -16.5% (active) | 96.1% | 84%
8 | O=C(Nc1ccc(NCCN2CCOCC2)nc1)c1ccc([N+](=O)[O-])cc1 | 113% | 107% | 96.2% | 105% | 103% | 107% | 121% | 114% | 104% | 105% | 107% | 98.6% | 97.8% | 104% | 89.2% | 97.2% | 101% | 104%
9 | CC(C)C(C(=O)NCCN1CCOCC1)N1C(=O)/C(=C/c2ccc(Br)cc2)SC1=S (stereo unspecified) | 111% | 98% | 108% | 102% | 105% | 112% | 108% | 104% | 95.1% | 96.7% | 94.1% | 99% | 101% | 102% | 95.3% | 94.8% | 107% | 99.7%
10 | COc1ccc(OC)c(/C=C2\Oc3cc(OCCCN4CCCC4)ccc3C2=O)c1 | -22.8% (active) | 77.7% | 78.1% | 82.1% | 86.7% | 110% | 84.2% | 91% | 80.8% | 80.3% | 92.6% | 87.9% | 91.2% | 55.9% | 55.7% | 46.1% | 87.3% | 73.6%
11 | O=C(NNC(=S)Nc1ccccc1)c1cc2ccc1CCc1ccc(cc1)CC2 | 78.4% | 46.4% | 68.2% | 92.2% | 47.8% | 113% | 64.1% | 55.5% | 97.2% | 67.2% | 53.6% | 80.4% | 70.3% | 63.6% | 61.7% | 44.5% | 70.2% | 77.1%
12 | CCOC(=O)C1=C(C)NC(C)=C(C(=O)OCC)C1(C)C | 90.6% | 94.8% | 102% | 99.7% | 101% | 110% | 131% | 112% | 107% | 122% | 95% | 93.6% | 116% | 117% | 98.9% | 100% | 108% | 118%
13 | CCN(CC)CCOc1ccc(/C(=C(/C)c2ccccc2)c2ccc(OC(C)=O)cc2)cc1 | 112% | 100% | 112% | 98.2% | 100% | 106% | 105% | 104% | 95.2% | 101% | 60.2% | 69.1% | 94.8% | 95.5% | 41.7% | 79% | 103% | 102%
14 | NC1=NN(O)C2=CC([N+](=O)[O-])C=CC2=N1 (stereo unspecified) | 94.8% | 99.2% | 99.4% | 118% | 108% | 100% | 120% | 99.8% | 98.8% | 93.4% | 101% | 104% | 109% | 110% | 96.1% | 107% | 97.2% | 103%
15 | COc1ccncc1S(=O)(=O)NC(=O)Nc1ccc(Cl)c(Cl)c1 | 74.8% | 46.2% | 97.8% | 89.6% | 95.7% | 114% | 82.7% | 90% | 93.9% | 89.8% | 78.1% | 111% | 100% | 99.6% | 105% | 91.7% | 101% | 91.9%
16 | CCN1C(=O)N(CC)C2C1NN=c1s/c(=C\c3cccnc3)c(=O)n12 (stereo unspecified) | 15.1% | 47.5% | 35.8% | 42.1% | 44.1% | 42.7% | 30.7% | -22.9% (active) | 19.7% | 16.2% | 53.4% | 57.3% | -46.6% (active) | 26.5% | 21.7% | 15.8% | 26.8% | 19.5%
17 | CCOC(=O)c1c(/N=C2\SC(=O)/C(=C\C(=O)OC)N2NC)sc2c1CCN(C(=O)OCC)C2 | 103% | 95.3% | 103% | 102% | 99.1% | 109% | 102% | 106% | 103% | 103% | 93.4% | 91.7% | 101% | 105% | 98.7% | 95% | 92.5% | 99.1%
